Test results as given in PubChem BioAssay.

Experiment: growth of efflux-deficient E. coli DRC39 – strain DRC39, OD650, 48 h, E. coli filamentation inducers, primary screen (AID 1179);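 further: screen aims at cell division blockers that make cells filament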
Conditions: E. coli DRC39 delta-acrAB growth, higher = more signal, called active from +8 up or from −8 down

z-score, inactive:
COCCn1c(C(=O)N2CCCC2)cc2c1C[C@H]1CN(C(=O)c3ccccc3)[C@@](Cc3ccccc3)(C(=O)OC)[C@@H]21 -0.0447
CCCC[C@@H](O)C1=C(COC)Cn2c(=O)n(-c3ccccc3)c(=O)n2[C@H]1CO 1.06
CN(C)C(=O)[C@]1(Cc2ccccc2)N=C(c2ccc(OCCCO)cc2)O[C@@H]1c1ccccc1 -0.591
COc1ccc([Si](C)(C)[C@H]2[C@H](CCO)O[C@@]3(C(=O)N(Cc4ccc(N5CCOC5=O)cc4)c4ccccc43)[C@@H]2C)cc1 0.714
C=CCC(OC(C)=O)[C@@H]1[C@@H](N(Cc2cccc3ccccc23)C(=O)c2ccc(-c3ccccc3)cc2)c2cc(OCCCO)ccc2N1C(=O)c1ccc2ccccc2n1 (stereo not given in full) -0.174
C=CC[C@@]1(C(=O)O)N=C(c2ccc(OCCCO)cc2)O[C@@H]1c1ccccc1CN=[N+]=[N-] 0.302
COC(=O)c1c(CC[C@@H](CO)NC(=O)N[C@@H](Cc2ccccc2)Cn2cc(-c3cncn3C)nn2)oc(C(C)=O)c1C(=O)OC 0.438
COC(=O)Cn1c(C(=O)N(C)C)cc2c1C[C@H]1CN(C(=O)c3ccccc3)[C@@](Cc3ccc(OC)cc3)(C(=O)OC)[C@@H]21 -0.263
CCCC=C(CCC)[C@@H](NS(=O)(=O)c1ccc(Cl)cc1)c1ccccc1 -1
COc1ccc(CCNC(=O)[C@@H]2c3ccccc3C(=O)N(CC34CC5CC(CC(C5)C3)C4)[C@H]2c2ccc(CO)cc2)cc1 0.119
